{"source": "the OligoGym collection"}
{"target": "KRI1", "assay": "pooled miR-30 sensor sort-seq; sequence = guide strand", "details": "shRNA"}
{"sequence": "TAACCTTCCTCTCGTAGTCCTT", "sensor-assay potency score (higher = more potent)": -0.514}
{"sequence": "TTTGTAAAAGTCCCGCTCCTGC", "sensor-assay potency score (higher = more potent)": -0.976}
{"sequence": "TACAGGGGCTTCCTCTTCCTGT", "sensor-assay potency score (higher = more potent)": -0.817}
{"sequence": "TTACTTTCCGCAGCTTCTCCAG", "sensor-assay potency score (higher = more potent)": -1.11}
{"sequence": "TTGAGCTCTTCCTGCTTCTTTG", "sensor-assay potency score (higher = more potent)": -1.32}
{"sequence": "ATGTCCTCGTAGTCCAGCCGGT", "sensor-assay potency score (higher = more potent)": -1.51}
{"sequence": "TACTTTCCGCAGCTTCTCCAGC", "sensor-assay potency score (higher = more potent)": -0.735}
{"sequence": "TTCTTCAACAAGGAGAGCGTTT", "sensor-assay potency score (higher = more potent)": -0.767}
{"target": "KRT2", "assay": "pooled miR-30 sensor sort-seq; sequence = guide strand", "details": "shRNA"}
{"sequence": "TACACTGCTTCTTCACATGTGC", "sensor-assay potency score (higher = more potent)": 0.0185}
{"sequence": "TTTCAGAAACTCAATTTCCTGG", "sensor-assay potency score (higher = more potent)": -0.272}
{"sequence": "TTCTGCAGTGAGCCCATCCAGA", "sensor-assay potency score (higher = more potent)": -1.13}
{"sequence": "TTTGATGAAATGGTGCTGCTTG", "sensor-assay potency score (higher = more potent)": 0.566}
{"sequence": "TATCTTGATCTCTTTCAGGCTG", "sensor-assay potency score (higher = more potent)": 0.155}
{"sequence": "TTCACATTCTGGATCTCTGGGT", "sensor-assay potency score (higher = more potent)": 0.038}
{"sequence": "TTTTGATCTGCTCACGCTCTTG", "sensor-assay potency score (higher = more potent)": -1.42}
{"sequence": "TTGGACTGCAACTCCACCTTTA", "sensor-assay potency score (higher = more potent)": -0.149}
{"sequence": "TAAACCTCCAACACCACCAGGG", "sensor-assay potency score (higher = more potent)": 0.275}
{"sequence": "TTGCACATTCTTACACTGCTTC", "sensor-assay potency score (higher = more potent)": 0.204}
{"sequence": "TTGATCTCCGGCTTCCACCAGA", "sensor-assay potency score (higher = more potent)": -0.146}
{"sequence": "TTGGTGTCAGTGACACTCTGAT", "sensor-assay potency score (higher = more potent)": -0.228}
{"target": "KRT33B", "assay": "pooled miR-30 sensor sort-seq; sequence = guide strand", "details": "shRNA"}
{"sequence": "TCGATCTGCACCACCAGCCTGG", "sensor-assay potency score (higher = more potent)": -0.584}
{"sequence": "ATTGTCGATCTGCACCACCAGC", "sensor-assay potency score (higher = more potent)": -1.36}
{"sequence": "ATACTGATTCCTGGTCTCGTTC", "sensor-assay potency score (higher = more potent)": -1.38}
{"sequence": "TGGTTCTGAAGTCATCTGCAGC", "sensor-assay potency score (higher = more potent)": -1.53}
{"sequence": "TTCTGAAGTCATCTGCAGCCAG", "sensor-assay potency score (higher = more potent)": -0.402}
{"sequence": "TAGGACTGCAGCTGCTCCGAGC", "sensor-assay potency score (higher = more potent)": -1.39}
{"sequence": "TTTCCAGAGAGTATCGCAGGTT", "sensor-assay potency score (higher = more potent)": 0.0223}
{"sequence": "TTTTCACATGCATTGGTGGTGG", "sensor-assay potency score (higher = more potent)": 0.0181}
{"sequence": "TTCTCAGACTTGCTGCACAGGA", "sensor-assay potency score (higher = more potent)": -1.16}
{"sequence": "TTTTCCAGAGAGTATCGCAGGT", "sensor-assay potency score (higher = more potent)": 0.0207}
{"sequence": "TTGGTTCTGAAGTCATCTGCAG", "sensor-assay potency score (higher = more potent)": 0.243}
{"sequence": "TTGTCGATCTGCACCACCAGCC", "sensor-assay potency score (higher = more potent)": -0.512}
{"sequence": "TCCGTCTGGTACTTGGTTCTGA", "sensor-assay potency score (higher = more potent)": -0.6}
{"sequence": "TTGTCAGAGAGGCAGAACTGGC", "sensor-assay potency score (higher = more potent)": -1.76}
{"target": "KRT75", "assay": "pooled miR-30 sensor sort-seq; sequence = guide strand", "details": "shRNA"}
{"sequence": "TTTCACATGTGTAACAGACGGG", "sensor-assay potency score (higher = more potent)": 0.696}
{"sequence": "TTAATTTCATCTTCGTACCTGA", "sensor-assay potency score (higher = more potent)": 0.609}
{"sequence": "TTAATAGACACATTCCAGGGAG", "sensor-assay potency score (higher = more potent)": 0.363}
{"sequence": "TTCCACAACATCCTGCATGTTC", "sensor-assay potency score (higher = more potent)": 0.126}
{"sequence": "TTGACTCCAAACCTGTTGCTGG", "sensor-assay potency score (higher = more potent)": -0.175}
{"sequence": "TTCACATGTGTAACAGACGGGT", "sensor-assay potency score (higher = more potent)": -0.549}
